In PubChem BioAssay (Tox21):
Inconclusive results are not listed. A call without a number means that no potency is given here. Unmarked numbers belong to inactive results. Active and inactive are the calls of the source. Calls follow the shape of the dose curve; as a rule, active = well fitted curve in the direction sought with a large enough effect in the repeat runs; inconclusive = weak or mixed curves; inactive = no such curve, though single readings can be large; an effect the other way counts as inactive or inconclusive.

Assays:
[1] = qHTS RealTime-Glo MT Cell Viability Assay in HepG2 cells - 40 hour (AID 1224870); also: nearly all actives have a fitted effect of over 50% in size
Method in brief: (§1)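 Real-time viability: cells seeded at 600 per well together with NanoLuc and cell-permeant prosubstrate, compounds added after 5 h incubation. Luminescence tracked at 0, 8, 16, 24, 32 and 40 h of exposure.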

[2] = A CellTox Green Cytotoxicity Assay to monitor cytotoxicity in HEK293 cells - 40 hour (AID 1224871); also: nearly all actives have a fitted effect of over 45% in size
Method in brief: (§2)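 Cells (HEK293, 600/well) and dye reagent are dispensed together. After 5 h at 37 C, 23 nL compound is pinned in. Plates stay at 37 C for 40 h with fluorescence read at 0h, 8h, 16h, 24h, 32h and 40h.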

[3] = qHTS RealTime-Glo MT Cell Viability Assay in HEK293 cells - 16 hour (AID 1224872); also: nearly all actives have a fitted effect of over 50% in size; also: potency is read from the fitted curve at half-maximal effect
Method in brief: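 Viability tracked continuously by luminescence as live cells reduce a prosubstrate for NanoLuc; HEK293 cells preincubated 5 h, compound-treated at 37 C, and read at 0, 8, 16, 24, 32 and 40 h.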

[4] = qHTS RealTime-Glo MT Cell Viability Assay in HepG2 cells - 8 hour (AID 1224873); also: nearly all actives have a fitted effect of over 55% in size
Method in brief: as §1

[5] = qHTS RealTime-Glo MT Cell Viability Assay in HEK293 cells - 40 hour (AID 1224874); conditions: RealTime-Glo luminescence; max response: hits give low values; also: nearly all actives have a fitted effect of over 50% in size; also: potency is read from the fitted curve at half-maximal effect
Method in brief: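 Real-time viability in HEK293: signal arises when living cells convert a prosubstrate for NanoLuc in the medium, so luminescence tracks viable cell number. Compound (23 nL, DMSO) added 5 h post-seeding; kinetic reads at 0–40 h, 37 C.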

[6] = A CellTox Green Cytotoxicity Assay to monitor cytotoxicity in HEK293 cells - 24 hour (AID 1224875); also: series mostly up to about 77 µM; nearly all actives have a fitted effect of over 45% in size
Method in brief: as §2

[7] = A CellTox Green Cytotoxicity Assay to monitor cytotoxicity in HepG2 cells - 16 hour (AID 1224876); also: nearly all actives have a fitted effect of over 45% in size
Method in brief: (§3)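 Cells and non-lytic dye reagent are dispensed together (600 HepG2 cells/well) and incubated 5 h before DMSO compound transfer. Kinetic fluorescence is then recorded in the same wells during 40 h at 37 C.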

[8] = qHTS RealTime-Glo MT Cell Viability Assay in HepG2 cells - 32 hour (AID 1224877); also: nearly all actives have a fitted effect of over 55% in size
Method in brief: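 Viability was tracked continuously by NanoLuc luminescence from prosubstrate reduced by living HepG2 cells, at successive time points over 40 h of compound exposure. Cells with reagent were preincubated 5 h at 37 °C before compound addition.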

[9] = A CellTox Green Cytotoxicity Assay to monitor cytotoxicity in HepG2 cells - 24 hour (AID 1224878); also: nearly all actives have a fitted effect of over 45% in size
Method in brief: as §3

[10] = A CellTox Green Cytotoxicity Assay to monitor cytotoxicity in HepG2 cells - 40 hour (AID 1224879); also: nearly all actives have a fitted effect of over 40% in size
Method in brief: as §3

SMILES | Potency [1] | Potency [2] | Potency [3] | outcome [4] | max response [5] [%] | Potency [6] | Potency [7] | Potency [8] | Potency [9] | Potency [10] | Potency [5]
CO[Si](CCCNCCC[Si](OC)(OC)OC)(OC)OC | inactive | inactive | inactive | inactive | 5.67 | inactive | inactive | inactive | inactive | inactive | 
CC12CCC(CC1=O)C2(C)C (stereo not given) | inactive | inactive | inactive | inactive | -2.19 | inactive | inactive | inactive | inactive | inactive | 
NC(=O)c1c(Cl)cccc1Cl | inactive | inactive | inactive | inactive | -0.288 | inactive | inactive | inactive | inactive | inactive | 
O=C1CC2(CCCC2)CC(=O)N1 | inactive | inactive | inactive | inactive | 3.72 | inactive | inactive | inactive | inactive | inactive | 
C=C[Si](OC)(OC)OC | inactive | inactive | inactive | inactive | 16.1 | inactive | inactive | inactive | inactive | inactive | 
N#CCN(CC#N)CCN(CC#N)CC#N | inactive | inactive | inactive | inactive | 4.6 | inactive | inactive | inactive | inactive | inactive | 
CCC(=O)Nc1cccc(N)c1 | inactive | inactive | inactive | inactive | 0.318 | inactive | inactive | inactive | inactive | inactive | 
CCC(=O)/C=C/c1ccc(OC)cc1 | inactive | inactive | inactive | inactive | -0.0895 | inactive | inactive | inactive | inactive | inactive | 
CC1=CC(=O)CCC1 | inactive | inactive | inactive | inactive | -3.69 | inactive | inactive | inactive | inactive | inactive | 
C[C@H]1O[C@@H](n2cc(F)c(=O)[nH]c2=O)[C@H](O)[C@@H]1O | inactive | inactive | inactive | inactive | 0.654 | inactive | inactive | inactive | inactive | inactive | 
CSc1nc(NC2CC2)nc(NC(C)(C)C)n1 | inactive | inactive | 24.5 µM (active) | inactive |  | inactive | inactive | inactive | inactive | inactive | 24.5 µM (active)
NC1CCN(c2cccc(Cl)n2)CC1 | inactive | inactive | inactive | inactive | -1.03 | inactive | inactive | inactive | inactive | inactive | 
CC1CCN(CCCC(=O)c2ccc(F)cc2)CC1 | inactive | inactive | inactive | inactive | -2.98 | inactive | inactive | inactive | inactive | inactive | 
NC(=O)c1ncn([C@@H]2O[C@H](CO)[C@@H](O)[C@H]2O)c1N | inactive | inactive | inactive | inactive | -6.56 | inactive | inactive | inactive | inactive | inactive | 
CC(C)CCCCCCN | inactive | inactive | inactive | inactive | -7.14 | inactive | inactive | inactive | inactive | inactive | 
CC(C)(C)CC(C)(C)N | inactive | inactive | inactive | inactive | 11.1 | inactive | inactive | inactive | inactive | inactive | 
C=C(C)C(=O)OCCC(C)OC(=O)C(=C)C (stereo not given) | inactive | inactive | inactive | inactive | 8.52 | inactive | inactive | inactive | inactive | inactive | 
C=C(C)C1CC=C(C)C(O)C1 (stereo not given) | inactive | inactive | inactive | inactive | 9.55 | inactive | inactive | inactive | inactive | inactive | 
NS(=O)(=O)c1cc2c(cc1C(F)(F)F)NC(Cc1ccccc1)NS2(=O)=O (stereo not given) | inactive | inactive | inactive | inactive | -7.67 | inactive | inactive | inactive | inactive | inactive | 
CCn1c(=O)c2c(nc(/C=C/c3ccc(OC)c(OC)c3)n2C)n(CC)c1=O | inactive | inactive | 1.69 µM (active) | inactive |  | inactive | inactive | inactive | inactive | inactive | 1.69 µM (active)
CCCCCCC(=O)OCC | inactive | inactive | inactive | inactive | 14.5 | inactive | inactive | inactive | inactive | inactive | 
CCOC(=O)Nc1ccc2c(c1)N(C(=O)CCN1CCOCC1)c1ccccc1S2 | inactive | inactive | inactive | inactive | -6.68 | inactive | inactive | inactive | inactive | inactive | 
